From PubChem BioAssay AID463173 (ICCB-Longwood Screening Facility, Harvard Medical School, 2010)
The whole screen tested about 52,000 compounds, of which about 4,300 (8.3%) were called active. This excerpt belongs to a sample that is enriched for actives. Unmarked numbers belong to inactive results. Cut-off read from the data, not from the text of the source: active = survival mostly below about 52% (no sharp cut-off); inactive = mostly above about 56%.

These molecules were tested on DeltatarO mutant (assay: S. aureus survival, RN4220 and DeltatarO strains – OD600, teichoic acid synthesis inhibitors, primary screen (AID 463173)). Details: S. aureus RN4220 wild type/DeltatarO growth, OD600, 18 h, active compounds read low, screened at 18.75 µg/mL (by protocol).

Structure (SMILES) | survival
N#Cc1cccc(NC(=O)C2CCN(c3ncccn3)CC2)c1 | 66%
COc1ccc(CNC(=O)CCc2cn(C)c3ccccc23)cc1 | 57%
Cc1cc2oc(C(=O)Nc3sc4c(c3C(=O)NCc3ccccc3)CCCC4)cc(=O)c2cc1C | 39% (active)
Cc1cccc(N2CCN(C(c3nnnn3C3CCCC3)C(C)C)CC2)c1C (configuration not stated) | 79%
CCc1ccc(C2CC(=O)Nc3cc4c(cc32)OCO4)cc1 (configuration not stated) | 59%
Cc1ccc(S(=O)(=O)N2CCCC2C(N)=O)cc1 (configuration not stated) | 59%
COc1ccc(CNC(=O)Nc2ccc3c(c2)N(C)C(=O)c2ccccc2S3)cc1OC | 61%
CN(CC(=O)O)Cc1nc2ccccc2[nH]1 | 103%
COCCCNC(=O)c1ccc2c(c1)NC(=O)C(C(C)C)N2 (configuration not stated) | 57%
Cc1ccccc1NC(=O)C(C)Sc1nnc(-c2ccccc2O)o1 (configuration not stated) | 69%
O=C(NCc1ccccc1)c1ccc2c(c1)N(Cc1ccccc1F)C(=O)c1ccccc1S2=O (configuration not stated) | 92%
O=C(c1ccccc1Cl)N(Cc1ccco1)Cc1ccco1 | 60%
Cc1ccc(O)c(NC(=O)COCc2cc(-c3ccco3)on2)c1 | 95%
CC1=C(C(=O)Nc2ccccc2C)C(c2ccc[nH]2)n2ncnc2N1 (configuration not stated) | 102%
COc1ccc(-c2cc(C(F)(F)F)nc(NCc3ccc(F)cc3)n2)cc1 | 1% (active)
O=C(Cn1ncc2c3ccccc3n(Cc3ccc(F)cc3)c2c1=O)NC1CCCCCC1 | 80%
O=C(CN1C(=O)C2CCCCN2c2ccc(C(=O)N3CCCC3)cc21)NCc1ccccc1F (configuration not stated) | 99%
COc1ccc(CNC(=O)c2ccc(-c3nc(CSc4ccc(C)cc4)c(C)o3)cc2)cc1OC | -1% (active)
CCCc1nc2ccccc2n2c(-c3cccc(C)c3)c3c(=O)n(C)c(=O)n(C)c3c12 | 67%
CCc1ccc(NC(=O)Cn2c(=O)ccc3cc(S(=O)(=O)N4CCCC4)ccc32)cc1 | 144%
CCN(Cc1ccccc1)c1ncnc2c1nnn2C | 57%
Cc1ccc(NC(=O)C2CCCN(c3ncnc4onc(-c5ccc(F)cc5)c34)C2)c(Cl)c1 (configuration not stated) | 71%
Cc1ccc(CN(Cc2ccco2)C(=O)c2ccccc2Cl)o1 | 74%

Structure (SMILES) | survival
CC(C)(C)OC(=O)N1CCC(c2c(C(=O)Nc3ccc4c(c3)OCCO4)cnn2-c2ccccc2)CC1 | 96%
Cc1cc(C)c2oc(-c3cccc(NC(=O)c4ccc(Br)o4)c3)nc2c1 | 34% (active)
Cc1nc2cc(-c3ccccc3)nn2c(C)c1CCC(=O)N1CCN(c2ccccc2)CC1 | 56%
Fc1ccc(-n2ncc3c(Nc4cccc(Cl)c4)ncnc32)cc1 | 67%
Cc1cc(=O)n(CC(=O)NC(C)c2ccccc2)c2c1c(C)nn2C (configuration not stated) | 66%
CCOCCc1nn2c(=O)cc(COC(=O)c3ccccc3NC(=O)c3cccs3)nc2s1 | 58%
Cc1cccc(OC(=O)c2cc(-c3ccc(Cl)cc3)on2)c1C | 106%
Cc1cc(C)c(S(=O)(=O)Nc2ccc3oc4c(c3c2)CCCC4)cc1C | 55%
CCOc1ccc2oc(=O)cc(CN3CCN(c4ccc(OC)cc4)CC3)c2c1 | 73%
O=C1CS(=O)(=O)C2(C(=O)N(Cc3ccc(F)cc3)c3ccccc32)N1c1cccc(C(F)(F)F)c1 (configuration not stated) | 124%
Cc1ccc(NC(=O)C2CCN(c3nc4ccccc4nc3C(F)(F)F)CC2)cc1C | 91%
Cc1ccc(NC(=O)Cn2nnc(C(=O)NCCc3ccccc3)c2N)cc1Cl | 105%
CCOc1ccc(CN2C(=O)c3ccccc3Sc3ccc(C(=O)NCCc4ccccc4)cc32)cc1 | 58%
COc1ccc(S(=O)(=O)c2c(Nc3ccc(C)cc3)sc(C(=O)c3ccc(C)cc3)c2N)cc1 | 105%
CC1CCN(C(=O)c2ccc3c(c2)N(Cc2ccccc2F)C(=O)c2ccccc2S3(=O)=O)CC1 | 80%
O=C(NC1CCCCC1)c1c[nH]c2ccc(S(=O)(=O)Nc3ccccc3F)cc2c1=O | 83%
Cc1c(Cl)cccc1NC(=O)Cn1nc(C(F)(F)F)c2c1CCC2 | 73%
CCc1ccc(S(=O)(=O)c2cn(C)c3cc(N4CCOCC4)c(F)cc3c2=O)cc1 | 90%
Cc1ccc(Cl)cc1NC(=O)C(C)n1nc(-c2ccccc2)ccc1=O (configuration not stated) | 20% (active)
CN(C1CCCCC1)C(c1ccc(F)cc1)c1nnnn1C1CCCCC1 (configuration not stated) | 83%
COc1ccccc1CN1CCN(C(CC(C)C)c2nnnn2Cc2ccc(F)cc2)CC1 (configuration not stated) | 85%
Cc1cc2nc(-c3cccc(NC(=O)COc4ccc(Cl)c(C)c4)c3)oc2cc1C | 64%
COC(=O)CNC(=O)Nc1cc(C(=O)NCc2ccc(C)cc2)ccc1N1CCCC1 | 76%

Structure (SMILES) | survival
COc1cccc(C(c2sc3nc(-c4ccco4)nn3c2O)N2CCN(C)CC2)c1 (configuration not stated) | 88%
Cc1nn(-c2ccccc2)c2sc(C(=O)Nc3ccccc3Br)cc12 | 9% (active)
COc1ccc(C)cc1NC(=O)C1CCN(S(=O)(=O)c2cccc3nonc23)CC1 | 108%
CCc1ccc(C2c3c(-c4ccccc4O)n[nH]c3C(=O)N2Cc2ccncc2)cc1 (configuration not stated) | 22% (active)
O=C(Nc1ccc2nc(SCCOc3ccccc3Cl)sc2c1)c1ccc2c(c1)OCO2 | 68%
Fc1ccc2[nH]c(-c3cccs3)cc2c1 | 54%
NC(=O)c1cc(Cl)nc2ccccc12 | 81%
O=C(Cn1c(SCC(=O)Nc2ccc(F)cc2)nc2ccccc21)NCc1ccc(F)cc1 | 91%
O=S(=O)(NCCS(=O)(=O)N1CCN(c2ccccc2)CC1)c1ccc(Br)cc1 | 91%
Cc1ccccc1NC(=O)CCn1nc(-c2ccc(Cl)cc2)c2ccccc2c1=O | 95%
Cc1cc(C)c(-c2n[nH]c3c2C(c2ccccc2F)N(CCO)C3=O)c(O)c1 (configuration not stated) | 77%
CSc1ncc(C(=O)N2CCN(c3cccc(Cl)c3)CC2)c(C)n1 | 0% (active)
Cc1ccc(C)c(NC(=O)/C(C#N)=C/c2ccc(C(C)C)cc2)c1 | 66%
COc1ccc(-c2cc(C(F)(F)F)nc(SCC(=O)NCC(C)C)n2)cc1OC | 137%
COc1cccc(N2C(=O)C(CC(=O)Nc3cccc(F)c3)N(C(C)C)C2=O)c1 (configuration not stated) | 94%
CCOc1cc(C2C(C(=O)OC)=C(C)NC3=C2C(=O)c2ccccc23)c(Br)cc1OC (configuration not stated) | 52%
CCC1(C)Cc2c(sc3nc(SC)n(-c4ccc(C)cc4)c(=O)c23)CO1 (configuration not stated) | 33% (active)
COc1ccc(-c2cn3c(n2)sc2cc(C(=O)NCc4cccs4)ccc23)cc1 | 55% (active)
CC1C(=O)Nc2ccc(S(=O)(=O)Nc3ccccc3Br)cc2NC1=O (configuration not stated) | 90%
CCOc1ccc(Nc2oc(/C=C/c3ccc(OC)c(OC)c3)nc2C#N)cc1 | 55% (active)
CC1CCN(c2nc(N3CCCCC3)nc(N3CCCCC3)n2)CC1 | 62%
Cc1cc(C)c(S(=O)(=O)NCC(c2ccco2)S(=O)(=O)c2cccs2)c(C)c1 (configuration not stated) | 25% (active)
COCCn1c(SCC(=O)c2c[nH]c3ccccc23)nc2cc(C(=O)NCC(C)C)ccc2c1=O | 100%

Structure (SMILES) | survival
O=C(OCc1ccccc1Cl)c1ccc(-c2nnn(Cc3ccccc3)n2)cc1 | 52%
CCCN1C(=O)C(O)(CC(=O)c2ccc(C(C)C)cc2)c2ccccc21 (configuration not stated) | 142%
Cn1ccnc1SCC(=O)Nc1cc(Cl)ccc1Cl | 68%
COc1ccc(NC(=O)C2=C(C)Nc3ncnn3C2c2ccc[nH]2)cc1 (configuration not stated) | 94%
CCOC(=O)c1c(C)[nH]c(C)c1S(=O)(=O)NCC(=O)NCc1cccc(Br)c1 | 130%
O=C(CCSCc1cnn(-c2ccccc2)c1-n1cccc1)NCc1ccc(Cl)cc1 | 63%
CCc1ccc2occ(CC(=O)Nc3ccc(C)c(C)c3)c2c1 | 102%
O=S(=O)(NCC(c1ccco1)S(=O)(=O)c1cccs1)c1ccc(Cl)cc1 (configuration not stated) | 92%
CNC(=S)NC1CC2CCCC(C1)N2Cc1ccco1 (configuration not stated) | 80%
CCC(=O)N1CCc2cc(Br)cc(S(=O)(=O)NCCc3ccccc3Cl)c21 | 39% (active)
CCCNC(=O)c1c(NC(=O)c2ccccc2)sc2c1CCC(C(C)(C)C)C2 (configuration not stated) | 9% (active)
O=C(CCCSc1nc(-c2ccco2)cc(C(F)(F)F)n1)NC1CCCCC1 | 86%
CCc1ccc(-c2nc(SCC(=O)NCC3CCCO3)c(-c3ccc(C)cc3)[nH]2)cc1 (configuration not stated) | 103%
O=C(c1[nH]c2ccccc2c1Sc1ccc(Cl)cc1)N1CCCCC1 | 11% (active)
O=C(O)c1ccc(NC(=O)c2cn(-c3ccccc3)nc2-c2ccc(Br)cc2)cc1 | 24% (active)
Cc1cccc(C(=O)Nc2nnc(S(=O)(=O)N(C)c3ccccc3C)s2)c1 | 32% (active)
O=C(Nc1ccc(Br)cc1)c1ccc(F)c(S(=O)(=O)NC2CCCCCC2)c1 | 84%
Cc1ccc(S(=O)(=O)C(CNC(=O)C(=O)NCCc2ccccc2)c2cccs2)cc1 (configuration not stated) | 107%
CCOc1ccc(CCNC(=O)CCCc2nnc3n(CC)c(=O)c4sccc4n23)cc1OCC | 92%
Cc1ccc(C)c(NC(=O)c2cnc(N3CCCC3)nc2C)c1 | 94%
CCn1cc(C(=O)NCc2ccc(Cl)cc2)c(=O)c2cc(S(=O)(=O)N3CCc4ccccc4C3)ccc21 | 64%
COCCCNC(=O)C1CCN(C(=O)c2cc3sccc3n2Cc2ccc(Cl)cc2)CC1 | 59%
Cc1cc(C)n(-c2nnc(Nc3ccc(C(C)C)cc3)c3ccccc23)n1 | 80%
